Compound activity (PubChem)
SMN2 splice up – enhancers of SMN2 splice variant expression; HEK293 SMN2-luciferase splicing reporter, luminescence, 30-36 h; 210,000 tested, 2.8% active; Potency, µM (titrated, usually from 46.1 µM), without a hit: at the highest dose activity change, positive = activation, actives largely listed as activators; also: % of control where 0% means no effect; nearly all actives have a fitted effect of over 55% in size
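HEK293 cells carry an SMN2 minigene-luciferase reporter in which exon 7 inclusion puts luciferase in frame. Cells were seeded at 2000 cells/well, attached for 10-12 hours, then exposed to compounds for 30-36 hours at 37C before ONE-Glo luminescence.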
NPC1 promoter act – NPC1 promoter activation; Huh7 NPC1 promoter luciferase reporter, 24 h; Potency, µM (top dose mostly 9.22 µM), for the others: at the highest dose activation, actives largely listed as activators; 320,000 tested, 2.4% active; also: % of control where 0% means no effect; nearly all actives have a fitted effect of over 60% in size
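Stable NPC1-promoter luciferase Huh7 line; cpd (DMSO) 24 h, 37 °C, 5% CO2; Amplite luciferase reagent 10 min RT; luminescence readout. qHTS format.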
FLuc modulator – firefly luciferase modulation, counter-screen for miR-21 project; P08659; 360,000 tested, 6.9% active; Potency, µM (titrated, usually from 57.5 µM), inactives show at the top dose activity change, negative = inhibition, most hits filed as inhibitors; purified FLuc, Km substrates, luminescence inhibition;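 also: plate controls were vehicle for no effect and reference inhibitor for full effect; nearly all actives have a fitted effect of over 55% in size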
Target sequence (P08659 whole entry, looked up): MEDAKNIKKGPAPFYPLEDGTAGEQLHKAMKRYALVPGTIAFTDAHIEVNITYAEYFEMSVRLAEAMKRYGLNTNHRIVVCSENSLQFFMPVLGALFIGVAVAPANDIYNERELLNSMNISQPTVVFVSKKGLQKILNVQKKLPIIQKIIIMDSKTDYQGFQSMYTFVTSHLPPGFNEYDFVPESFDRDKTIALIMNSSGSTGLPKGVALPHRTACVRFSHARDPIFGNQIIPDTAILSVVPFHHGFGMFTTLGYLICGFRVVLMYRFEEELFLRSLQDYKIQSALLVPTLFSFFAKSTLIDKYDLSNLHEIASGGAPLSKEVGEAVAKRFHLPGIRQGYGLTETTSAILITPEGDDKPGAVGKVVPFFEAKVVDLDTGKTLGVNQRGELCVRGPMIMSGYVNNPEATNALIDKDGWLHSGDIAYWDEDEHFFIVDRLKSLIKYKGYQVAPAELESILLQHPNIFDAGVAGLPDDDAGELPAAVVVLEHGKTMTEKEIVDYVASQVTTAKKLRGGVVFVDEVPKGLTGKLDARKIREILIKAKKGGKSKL
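Biochemical qHTS of compounds, final roughly 60 µM downward over six points, against 10 nM purified firefly luciferase using Km concentrations of substrates (10 uM D-luciferin, 10 uM ATP) in Tris acetate pH 7.5 buffer; luminescence output.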
Rab9 promoter act – activates the Rab9 promoter. Huh7 Rab9 promoter-luciferase reporter, luminescence, 24 h. Potency, µM (highest dose often 9.22 µM), inactives show at the top dose activation, negative = inhibition, actives largely listed as activators. 320,000 tested, 2.8% active; also: % of control where 0% means no effect; nearly all actives have a fitted effect of over 60% in size
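Measured in stably transfected Huh7 cells bearing a Rab9 promoter–luciferase construct: 24 h compound treatment at 37 °C, followed by luminescence detection.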
ELG1 genotox – genotoxicity induction in ELG1-luciferase HEK293T cells. HEK293T ELG1-luciferase reporter, luminescence, 16 h. Potency, µM (highest dose often 46 µM), for the others: at the highest dose activity change, positive = activation, most hits filed as activators. 330,000 tested, 1.3% active; also: % of control where 0% means no effect; nearly all actives have a fitted effect of over 60% in size
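Luminescence read-out: rising ELG1-luciferase signal, reflecting elevated ELG1 protein under genetic stress, flags genotoxic compounds. Cells were treated for 16 hr at 37 °C before ONE-Glo detection.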
ELG1 DNA repair – inhibitors of ELG1-dependent DNA repair in HEK293T cells. HEK293T ELG1-luciferase reporter, luminescence, 16 h; DNA damage induced by 5-fluorouridine. 330,000 tested, 2.3% active. AID 504467. Potency, µM (top dose mostly 46.1 µM), without a hit: top-dose activity change, negative = inhibition, actives largely listed as inhibitors; also: % is scaled to controls: 0 for no effect and ±100 for the full control effect; nearly all actives have a fitted effect of over 55% in size
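Quantitative HTS, concentration-response format. 2,000 cells/well co-treated with 5-fluorouridine and compound, 16 hr in 5% CO2 at 37 °C; ONE-Glo luminescence read after 30 min.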
Numbers without * were called inactive; ? = inconclusive; . = not tested or not shown. Sampled rows, rich in hits. Any-hit rate of the full collection: about 9.3%. Calls follow the shape of the dose curve; as a rule, active = well fitted curve in the direction sought with a large enough effect; inconclusive = small, poorly fitted or top-dose-only effect, or another doubt; inactive = no such curve, though single readings can be large; an effect the other way counts as inactive or inconclusive. Potency is read from the fitted curve at half-maximal effect.

SMILES	SMN2 splice up	NPC1 promoter act	FLuc modulator	Rab9 promoter act	ELG1 genotox	ELG1 DNA repair
O=C(CCC(=O)c1cccs1)OCC(=O)c1ccccc1F	.	5%	19µM*	9%	3%	7%
Cc1csc(NC(=O)c2cccc(S(=O)(=O)N3CCN(C)CC3)c2)n1	2%	-2%	-5%	-3%	-5%	?
COCc1nnc(NC(=O)c2ccc(OC)cc2OC)s1	11µM*	2.5µM*	8.5µM*	2.5µM*	8.2µM*	?
COc1cc2c(cc1OC)CN(C(=O)CNS(=O)(=O)c1ccc(C)c(C)c1)CC2	.	0%	1%	-1%	6%	2%
COc1cc(Cl)ccc1NC(=S)N(CCN1CCOCC1)C1CCN(C(C)=O)CC1	-5%	-1%	-1%	-6%	6%	8%
CC[C@]12c3[nH]c4ccc(Cl)cc4c3CCN1C(=O)[C@@H](CC(=O)NCC13CC4CC(CC(C4)C1)C3)C[C@@H]2C(=O)N1CCN(C(=O)c2ccco2)CC1	.	.	.	.	-3%	21µM*
O=C(COc1ccccc1C(=O)c1cnn(-c2ccccc2)c1)Nc1ccccc1	25µM*	26%	1.5µM*	?	5%	?
CCCn1nnc(NC(=O)c2ccccc2Cl)n1	19%	?	?	?	21%	?
Cc1ccccc1COC(=O)c1nn(-c2ccccc2)nc1N	10%	1%	?	1%	9%	-5%
COc1ccc(NC(=O)C(=O)NCC(c2cccnc2)N2CCc3ccccc3C2)cc1 (configuration not stated)	.	.	0.38µM*	.	.	.
Cc1ccc(NC(=S)NC(=O)/C=C/c2ccco2)c(O)c1	14%	-3%	?	13%	6%	-2%
O=C(Nc1ccc(F)cc1)/C(Cl)=C/c1ccccc1	14µM*	4µM*	1.2µM*	2.5µM*	?	?
CC1=C(C(=O)Nc2ccc(CC(=O)NCc3ccc(OC(C)C)cc3)cc2)SCCO1	.	?	2.7µM*	12%	9.2µM*	?
COc1ccc(-c2oc(=O)c3cc(OC)c(OC)cc3c2C#CCCCO)cc1	.	.	.	.	10%	?
CS(=O)(=O)Cc1ccc(C(=O)Nc2cccc(-c3nc4ccccc4[nH]3)c2)cc1	.	14%	13µM*	18%	-19%	?
[O-][n+]1c2ccccc2cc2ccccc21	.	-1%	-11%	-2%	0%	-6%
Cc1ccc(NC(=O)C2CCCN(S(=O)(=O)c3ccc4[nH]c(=O)ccc4c3)C2)cc1Cl (configuration not stated)	.	.	0%	.	.	.
CCCCN1C(=O)CN(C2CCCCC2)C(=O)C1c1ccc(OC(C)C)c(OC)c1 (configuration not stated)	.	.	-1%	.	.	.
CCN(CC)S(=O)(=O)c1ccc(C(=O)NNc2nc(-c3ccccc3)c3cc(Br)ccc3n2)cc1	-25%	-3%	6%	-2%	-9%	23µM*
CC(=O)Nc1ccc(-c2cc(N)n(-c3ccccc3)n2)cc1	.	2.2µM*	9.5µM*	3.2µM*	?	?
COc1ccc(COC(=O)C2=C(C)NC(=O)NC2c2ccc(F)cc2)cc1 (configuration not stated)	.	-4%	-2%	-5%	-15%	?
COc1cccc(/C=N/Nc2cc(N3CCOCC3)ncn2)c1O	.	-31%	8.5µM*	-36%	?	12µM*
N#Cc1ccc(CSc2nnc(-c3ccncc3)n2CCc2ccccc2)cc1	-26%	0%	3%	8%	-6%	23µM*
CC1CCc2c(sc3nnn(Cc4ccc(F)cc4)c(=O)c23)C1 (configuration not stated)	-7%	.	1%	.	.	.
Oc1cccc(/C=N/Nc2cc(N3CCCC3)nc(N3CCCC3)n2)c1	-18%	-1%	13µM*	0%	-8%	26µM*
SMILES	SMN2 splice up	NPC1 promoter act	FLuc modulator	Rab9 promoter act	ELG1 genotox	ELG1 DNA repair
C=CCN(C(=O)CCc1ccccc1OC)c1nc(-c2ccc(S(C)(=O)=O)cc2)cs1	.	1%	-16%	15%	-4%	?
COc1ccc(C(=O)Nc2ccccc2C(=O)N/N=C/c2cccc3ccccc23)cc1	-60%	?	0.085µM*	?	-9%	?
CCN=c1scc(-c2cccs2)n1/N=C/c1cc(OC)ccc1O	?	2µM*	2.4µM*	?	?	?
CCCOC(=O)Nc1nc2ccccc2o1	?	2.2µM*	13µM*	2.5µM*	?	?
COc1ccc(CC(=O)N2CCN(c3ccccn3)CC2)cc1OC	10%	-1%	3%	-1%	1%	-2%
COc1cc2c(cc1OC)CN(S(=O)(=O)c1cccc(F)c1)CC2	.	-5%	1%	0%	2%	22%
O=C(NCc1ccccc1)c1ccco1	9%	-1%	3%	-4%	-2%	1%
COc1ccc(-c2nnc(SC(C)C(=O)O)o2)cc1 (configuration not stated)	-1%	.	12µM*	.	.	.
CC(C)NC(=O)c1cc(-c2cccs2)on1	13µM*	3.2µM*	15µM*	2.8µM*	4.5µM*	?
COC(=O)c1ccccc1NC(=O)CSc1nc(C)c(Cl)c(C)c1C#N	.	.	-6%	.	.	.
O=C(CCNS(=O)(=O)c1ccc(OC(F)(F)F)cc1)NC1CC1	.	.	.	.	-2%	5%
N#C/C(=C(/O)c1ccco1)c1nc2ccccc2[nH]1	-34%	16%	19µM*	?	2%	-1%
COc1ccc(CCN(C)C(=O)c2ccc(COc3ccccc3)o2)cc1OC	.	-2%	3%	11%	0%	-29%
CN(C)c1ccc(-c2cc(NCc3cccnc3)ncn2)cc1	10µM*	.	.	.	.	.
Cc1cc(NC(=O)CSc2ncnc3c2cnn3-c2ccccc2)no1	-16%	-6%	-4%	-3%	-11%	?
CCN(C(=O)COC(=O)C1=COCCO1)c1c(N)n(Cc2ccccc2)c(=O)[nH]c1=O	.	-3%	0%	-3%	-8%	20%
COc1ccc(NC(=O)c2c(NCc3sccc3C)sc3c2CCCCC3)c(OC)c1	.	.	-17%	.	.	.
COc1ccc2nc(N3CCC(O)CC3)c(C#N)cc2c1	-9%	19%	15µM*	5%	6%	0%
Cc1cc(NC(=O)NC(=O)c2ccc(F)cc2F)n[nH]1	11µM*	0.5µM*	7.6µM*	0.56µM*	?	?
N#C/C(=C(/O)CSc1ccccn1)c1nc2ccccc2s1	77%	0%	21µM*	-6%	6%	14%
COc1ccc2ccccc2c1/C=N/NC(=O)c1cccc(Br)c1	22%	-2%	-4%	-2%	-7%	-17%
Cc1ccc(NS(=O)(=O)c2cc3c4c(cccc4c2)C(=O)NC3=O)cc1C	.	3%	-2%	-1%	-9%	16µM*
